IL1B secr inh = blocks inflammasome-driven IL-1 beta release. THP-1 LPS/ATP IL-1B secretion, AlphaLISA, 16 h; hits give low values. activity change, % at 57.5 µM. actives 4.7% (n = 360,000). AID 743279; in the data active means activity change below about -50%; inconclusive means mostly about -30% to -49%
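THP-1 cells pretreated 1 hr with compounds (up to 57.5 uM final), then stimulated with LPS (250 ng/mL final) plus ATP (1.25 mM final); secreted IL-1B measured by AlphaLISA after 16 hr, decreased signal indicating inhibition.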
S2 tox = reduces viability in counter-screen for ATXN expression inhibitors; actives 0.49% (n = 400,000); Potency, µM (titrated, usually from 56.7 µM), usual class: cytotoxic; S2 cells (HEK-293 line with an ATXN2-luciferase reporter) viability, CellTiter-Fluor protease fluorescence, 24 h; further: nearly all actives have a fitted effect of over 40% in size
PINK1 modulator = changes PINK1 expression; PINK1 immunofluorescence, high-content cytometry, 24 h; Potency, µM (doses to about 76.6 µM), actives largely listed as activators; actives 0.2% (n = 410,000); AID 624263; active means well fitted activation curve with a large enough effect; inconclusive means small, poorly fitted or top-dose-only effect; cell line not stated here; further: nearly all actives have a fitted effect of over 65% in size
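Cells are seeded, rested 12 hours, then given compound at five concentrations or DMSO for 24 hours. After fixation, blocking and antibody staining, PINK1 amount and mitochondrial localization are scored; CCCP serves as control.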
SW480 rereplic = inducers of DNA re-replication in SW480 colon cancer cells; actives 1.8% (n = 340,000); SW480 DNA re-replication, Hoechst DNA content imaging, 48 h; Potency, µM (top dose mostly 46.1 µM), hits mostly activators; further: nearly all actives have a fitted effect of over 55% in size
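Cells (250 per well) received 23 nL compound or DMSO by pin tool and were kept 48 hr at 37 C, 5% CO2. Nuclei were then stained with Hoechst for 40 min and scanned for DNA content.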
MCF10A rerep = induces DNA re-replication in MCF 10a normal breast cells; actives 2.9% (n = 350,000); AID 624296; MCF 10A DNA re-replication, Hoechst nuclear intensity, 48 h; Potency, µM (doses to about 46.1 µM), actives largely listed as activators; further: nearly all actives have a fitted effect of over 50% in size
ATXN2 expr inh = reduces ATXN2 reporter expression in HEK-293 cells; HEK-293 ATXN2-luciferase reporter, luminescence, 24 h; Potency, µM (top dose mostly 57 µM), usual class: inhibitors; actives 0.72% (n = 360,000); further: nearly all actives have a fitted effect of over 55% in size
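ATXN2-luciferase reporter cells (luciferase flanked by upstream and downstream ATXN2 gene portions) were treated 24 h at 37 °C with compounds at up to 57 uM. SteadyGlo luminescence gave expression; GF-AFC fluorescence gave viability.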
Hits are given with their value; - = inactive; ? = inconclusive; . = not tested or not shown; [ ] = another dose, or the depositor's remark. The list is not random: actives were taken first. Their share in the collection is about 7.1%. Unless noted, the call rests on the fitted dose curve; in most records, active means well fitted curve in the direction sought with a large enough effect; inconclusive means small, poorly fitted or top-dose-only effect, or another doubt; inactive means no such curve, though single readings can be large; an effect the other way counts as inactive or inconclusive.

SMILES	IL1B secr inh	S2 tox	PINK1 modulator	SW480 rereplic	MCF10A rerep	ATXN2 expr inh
Cc1cc(C)cc(NC(=O)C(CC(C)C)NC(=O)C2CCCCC2)c1 (centres undefined)	.	-	-	.	.	-
CN(C)c1nc(NCc2ccccc2)nc(SCC(=O)Nc2ccccc2)n1	-77	-	-	-	?	-
Nc1[nH]c(C(=O)c2ccccc2)c(-c2ccc(C(F)(F)F)cc2)c1C(=O)NCc1ccc(Cl)cc1Cl	-	-	-	.	.	-
CCOC(=O)c1c(/N=C/N(C)C)sc(/C=N/Nc2ccccc2)c1-c1ccccc1Cl	-	-	-	18µM	15µM	?
Cc1ccc(C(=O)N/N=C(\CC(C)C)c2ccccc2)cc1	-	-	-	23µM	-	-
C[C@H](CO)N1C[C@H](C)[C@H](CN(C)C(=O)c2ccccc2)OCc2ccccc2-c2c(n(C)c3ccccc23)C1=O	-	.	-	.	.	?
Cc1ccc(Nc2nc(N/N=C/c3c[nH]c4ccccc34)nc(N3CCOCC3)n2)cc1	-67.4	-	-	13µM	?	-
CCN(C(=O)c1cc2c(=O)oc3ccccc3c2s1)c1ccc(C)c(C)c1	.	-	-	.	.	-
COC(=O)c1ccc(NC(=O)CC2Nc3cc(C)c(C)cc3NC2=O)cc1 (centres undefined)	.	.	-	.	.	.
CCc1cccc(C)c1NC(=O)c1ccc2c(c1)CCN2S(=O)(=O)c1ccc(Cl)cc1	.	-	-	.	.	-
CCOC(=O)c1ccc(CN(Cc2ccc(F)cc2)S(=O)(=O)c2cc(C(=O)Nc3cccc(C(F)(F)F)c3)ccc2F)cc1	.	.	-	.	.	.
Cc1cccc(OCC(=O)Nc2ccc3c(c2)nc(CN2CCCCC2)n3C)c1	-	-	-	-	?	-
Cc1ccc(C)c(NC(=O)CN2CCSc3ccc(S(=O)(=O)N4CCCC4)cc32)c1	.	?	-	.	.	-
c1ccc(NC2=NCCN2CCCC2CCCCC2)cc1	-61	-	-	0.26µM	-	-
Cc1ccc(-n2nnnc2CNC(=O)c2ccc(Br)o2)cc1C	-	-	-	-	-	-
CCOC(=O)C1CCN(C(=O)c2ccc(NC(=O)c3nsc4ccccc34)cc2)CC1	.	.	-	.	.	.
O=C(CSc1ccc(Cl)cc1)Nc1ccc(-c2nc3ccccc3[nH]2)cc1	-	-	-	?	21µM	-
CCNC(=O)c1ccc2nc(Cc3ccccc3)oc2c1	.	-	-	.	.	-
COc1cc2nc(CC(C)C)n(NC(=O)c3ccccc3Br)c(=O)c2cc1OC	-	-	-	-	6.51µM	-
Cc1ccc(Nc2ncnc3ccccc23)cc1	-	-	-	-	-	-[11.3 µM]
CCc1ccccc1-n1c2c(cc(-c3nc(-c4ccc(Cl)cc4)cs3)c1=O)C(=O)CC(C)(C)C2	.	-	-	.	.	-
CC(=O)Nc1cccc(C(=O)OC(C)C(=O)Nc2ccc(S(=O)(=O)N3CCCC3)cc2)c1 (centres undefined)	-	-	-	-	-	-
CCNC(=S)NNc1ccccc1	-95.1	-	-	-	-	-
Cc1ccc(Nc2nc(N)c([N+](=O)[O-])c(NCc3ccco3)n2)cc1C	-71.4	?	-	-	?	-
O=C(Nc1ccc(Cl)cc1)Nc1ccc2c(c1)N1CCN=C1S2	-66	-	-	-	?	-
SMILES	IL1B secr inh	S2 tox	PINK1 modulator	SW480 rereplic	MCF10A rerep	ATXN2 expr inh
Cc1ccc(CN2C(=O)C3(c4ccccc42)N(c2ccc(C)c(Cl)c2)C(=O)CS3(=O)=O)cc1 (centres undefined)	.	-	-	.	.	-
O=C(CNCCC1=CCCCC1)Nc1ccc(N2CCCCCC2)cc1	-86.6	.	-	?	?	?
CN1CCN(C(=O)C2=NOC3(C2)C(=O)Nc2ccccc23)CC1 (centres undefined)	-	-	-	.	.	-
Cc1cc[n+](CC(=O)c2ccccc2)c2ccccc12	-	-	-	-	-	-
CN(C)Cc1c(O)ccc2cc(-c3nc4ccccc4n3C)c(=O)oc12	-	.	-	3.66µM	5.8µM	-
COc1cc(/C(O)=C(\C#N)c2nc3ccccc3[nH]2)cc(OC)c1OC	?	-	-	?	14.6µM	.
CC1=C([N+](=O)[O-])C(c2cccc(Br)c2)C2=C(N1)c1ccccc1C2=O (centres undefined)	-63.0	?	-	0.651µM	?	?
O=C(NN=C(c1ccccc1)c1ccccn1)c1ccccc1	-99	?	-	10µM	?	4µM
C[C@@H]1CN([C@H](C)CO)C(=O)c2cc(NS(=O)(=O)c3ccc(F)cc3)ccc2O[C@@H]1CN(C)Cc1ccc(Cl)c(Cl)c1	-72	?	-	-	-	?
CS(=O)(=O)c1ccc(-c2cccc3c2OC(CNC(=O)c2cc(C4CC4)[nH]n2)C3)cc1 (centres undefined)	.	-	-	.	.	.
CCCN(CCC)c1nc(-c2ccccn2)nc2ccccc12	-96.4	?	?	10.3µM	20.6µM	?
Cc1ccc2oc(=O)c(-c3nc(-c4cccs4)no3)cc2c1	.	.	-	.	.	.
CC1=C(C#N)C(c2ccc(O)cc2)C2=C(CCCC2=O)N1 (centres undefined)	-	-	-	-	-	-
Cc1cc(Nc2nc3ccccc3nc2Cl)n(-c2ccccc2)n1	?	-	-	?	13µM	-
COc1ccc(C2=NOC(C(=O)NCc3ccco3)C2)cc1 (centres undefined)	-	-	-	18.4µM	6.51µM	-
CCNc1ncc2nc(-c3ccc(Cl)cc3)c(=O)n(CCC#N)c2n1	.	.	-	.	.	.
COc1ccc(S(=O)(=O)N2CCC[C@H]2C(=O)N2CCC[C@H]2C(=O)NCc2ccncc2)cc1C	-57	-	-	.	.	-
COc1ccc(C(=O)NC(=S)NNC(=O)c2ccccc2C)cc1	-	-	-	-	-	-
Cc1ccc2nc(N(CCCN(C)C)C(=O)c3ccc(S(=O)(=O)N4CCOCC4)cc3)sc2c1	-	-	-	-	-	-
N#CC1=C(SCC(N)=O)NC2=C(C(=O)c3ccccc32)C1c1ccc(Cl)cc1 (centres undefined)	-52	?	-	-	?	?
Cc1cc(S(=O)(=O)N2CCN(Cc3noc(CCC(=O)N4CCCCC4)n3)CC2)ccc1F	.	-	-	.	.	-
CC(C)(C)NCc1cc(Br)ccc1OCc1cccs1	-58.9	-	-	-	-	-
Cc1cc(C(=O)N/N=C/c2cc([N+](=O)[O-])ccc2O)c2ccccc2n1	-	?	-	16µM	-	?
COC(=O)[C@@H]1CCCN1Cc1ccc2c(c1)CN(Cc1ccc(OC)c(C)c1)CCO2	.	-	-	.	.	.
O=C(Nc1ccccc1N1CCN(C(=O)c2ccccc2)CC1)c1cc(Br)ccc1Cl	-	-	-	?	-[0.0737 µM]	?
N=C(c1cccc([N+](=O)[O-])c1)N1CCCCCC1	-	-	-	-	-	.
CCCCCCOc1ccc(NC(=O)CC2C(=O)N(CC)C(=S)N2Cc2ccco2)cc1 (centres undefined)	-100.8	?	-	?	18.4µM	-

High-throughput results as filed in PubChem BioAssay.
